Results as given in PubChem BioAssay (NCI).
This is part of a sample that, as a whole, favours compounds with a hit. Of some 83,000 tested, about 20% had one in any assay.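 How to read the values: 0–100, growth inhibition (40 = 60% inhibited); 0, no net growth; -100 to 0, cell death (-40 = 40% of starting cells died; -100 = all dead).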 A number with no mark means an inactive call. Calls of active or inactive are those of the source. How the source made its calls: active means growth percent below 10; inactive means the rest.

Tested on: HL-60(TB) leukemia
Test: NCI-60 one-dose screen, 48 h (100 = growth as untreated, 0 = no growth, -100 = all killed)
Conditions: 10 µM unless noted

Question: Which growth does the source give for `CCN(CC)c1ccc(/C=C/C(=O)c2cccc(NS(C)(=O)=O)c2)cc1` here?
Answer: 9.82% (active)

Question: For `COc1cccc(-c2nc(SCC(=O)Nc3ccc(C(=O)/C=C/c4ccc(OC)c(OC)c4)cc3)[nH]c(=O)c2C#N)c1`, which growth is on record?
Answer: 98.2%

Question: With `CCCCN(CCCC)C(=O)[C@H](CC)[C@@H]1CC[C@@H](C)[C@@H]([C@H](C)[C@@H](O)[C@@H](C)C(=O)[C@H](CC)C2O[C@]3(C=C[C@@H](O)[C@]4(CC[C@@](C)([C@H]5CC[C@](O)(CC)[C@H](C)O5)O4)O3)[C@H](C)C[C@@H]2C)O1` (stereo not given in full) as the compound, how does the growth read?
Answer: -40.8% (active)

Question: `Cc1cccc2c1NC(=O)[C@@]21[C@H](C(=O)c2ccccc2)[C@]2(C(=O)Nc3ccccc32)[C@H]2CCCN21` was tested. Which growth did it give?
Answer: 14.6% [100 µM]

Question: For `CCN(CC)c1ccc(/C=N/NC(=O)c2ccc(Nc3ccnc(C(F)(F)F)c3)cc2)c(O)c1`, which growth is on record?
Answer: 53.2%

Question: How did the growth turn out when `COc1ccc(C(=O)/C=C/c2ccc(OCc3ccccc3)c(OC)c2)cc1OC` was run?
Answer: 48.8%

Question: For `Cl.Fc1c[c-]c(-c2ccccn2)c(F)c1.[Pt].c1ccc([PH+](CC[PH+](c2ccccc2)c2ccccc2)c2ccccc2)cc1`, which growth is on record?
Answer: -29.2% (active)

Question: For `O=S(=O)(OCCO)c1ccccc1`, which growth is on record?
Answer: 107%

Question: For `Cc1ccc(-n2nnnc2N)c(C)c1`, which growth is on record?
Answer: 117%

Question: `COc1ccc(C2CCCCC2=O)cc1` (stereo not given) was tested. Which growth did it give?
Answer: 122%

Question: For `Cc1ccc(/C=C(/C#N)n2nnc3cccc(F)c32)cc1`, which growth is on record?
Answer: -18.2% (active)

Question: `O=C(O)C1CN(c2cccc(Cl)c2)N(c2cccc(Cl)c2)C1=O` (stereo not given) was tested. Which growth did it give?
Answer: 95.3%

Question: With `O=C1c2c(O)cc(O)cc2OC(c2ccc(O)c(O)c2)C1O` (stereo not given) as the compound, how does the growth read?
Answer: 110%

Question: Which growth does the source give for `CC(C)=C1CCC(C)C/C1=N\N=C(N)N` (stereo not given) here?
Answer: 104%

Question: With `CNC(=O)c1cc(Oc2ccc3nc(NC(=O)Nc4ccc(N5CCC(N(C)C)CC5)cc4)sc3c2)ccn1` as the compound, how does the growth read?
Answer: 77.1%

Question: For `O=C1/C(=C/c2ccccc2)CN(CCC(=O)N2C/C(=C\c3ccccc3)C(=O)/C(=C/c3ccccc3)C2)C/C1=C\c1ccccc1`, which growth is on record?
Answer: 48%

Question: Which growth does the source give for `Cc1ccc(C2=N[C@H]3CCC[C@@H]3N(c3ccccc3)C(C(Cl)Cl)=N2)cc1` here?
Answer: 93.2%

Question: How did the growth turn out when `CC(C)c1ccc(C(=O)Nc2nc3ccc(O)cc3s2)cc1` was run?
Answer: 14.4%

Question: `COc1cc(-c2nccc3[nH]c(-c4ccc5cc[nH]c5c4)nc23)cc(OC)c1OC` was tested. Which growth did it give?
Answer: -48.7% (active)

Question: How did the growth turn out when `CC1CC2C3CCC4=CC(=O)CCC4(C)C3CCC2(C)C1(O)C(=O)CO` (stereo not given) was run?
Answer: 75.4%

Question: Which growth does the source give for `c1ccc2c(NCCCN3CCN(CCCNc4c5ccccc5nc5ccccc45)CC3)c3ccccc3nc2c1` here?
Answer: -23.8% [100 µM] (active)

Question: Which growth does the source give for `COc1ccc(-n2cnc3cc(C(=O)N4CCCCC4)ccc32)cc1` here?
Answer: 105%

Question: With `CC(C)NS(=O)(=O)c1cccc(-c2ccc3c4c(n(CCCN(C)C)c(=O)c3c2)-c2ccccc2C4=O)c1` as the compound, how does the growth read?
Answer: 65.3%

Question: How did the growth turn out when `O=C(CC1Sc2ccccc2NC1=O)NNc1ccc(F)cc1` (stereo not given) was run?
Answer: 14.3%

Question: Which growth does the source give for `CCN(CC)CCCC(C)NCCCNc1cccc2cccnc12` (stereo not given) here?
Answer: -5.92% (active)

Question: `CC1(O)OC(COc2ccc(Cl)cc2)COC1O` (stereo not given) was tested. Which growth did it give?
Answer: 105%

Question: How did the growth turn out when `CCn1c2ccccc2c2ccc(C(C)=O)cc21` was run?
Answer: 118%

Question: Which growth does the source give for `CCN(CC)CC(=O)N(CC)c1ccc(C)c(Cl)c1` here?
Answer: 71.7%

Question: With `CC/C=C\C[C@H]1C/C=C2/C(=O)C(Cl)=C[C@@H]2C/C=C\CCCC(=O)O1` as the compound, how does the growth read?
Answer: -6.91% (active)

Question: Which growth does the source give for `Cc1cc(C)c(S(=O)O)c(C)c1` here?
Answer: 102%

Question: Which growth does the source give for `CCOc1cc2c(cc1OCC)C(c1cc(OC)c(O)cc1Cl)NCC2` (stereo not given) here?
Answer: 91.7%

Question: Which growth does the source give for `CC(C)CSc1nc(NN)c(C#N)c(-c2ccc(F)cc2)n1` here?
Answer: 94.4%

Question: `CCOC(=O)c1c(C)nc2c(c1N)C(=O)C(=O)N2CCc1ccc(OC)c(OC)c1` was tested. Which growth did it give?
Answer: 65.6%

Question: `O=C(N/N=C/c1ccccc1O)c1ccccc1Nc1ccnc(C(F)(F)F)c1` was tested. Which growth did it give?
Answer: 7.92% (active)

Question: Which growth does the source give for `CCCCCCCCCC(C)NC(=O)CCl` (stereo not given) here?
Answer: 92.3%

Question: With `O=C(CCN1CCCC1)Nc1ccc2c(NCCCc3ccccc3)c3ccccc3nc2c1` as the compound, how does the growth read?
Answer: -55.6% (active)

Question: Which growth does the source give for `Cc1cnc([C@]23CC[C@@H](C)[C@H](C)[C@H]2C2=CC[C@@H]4[C@@]5(C)Cc6c([nH]c7ccccc67)C(C)(C)[C@@H]5CC[C@@]4(C)[C@]2(C)CC3)o1` here?
Answer: 38.2% [100 µM]

Question: For `CCN(CC)CCCNc1cccc2c(C)cc(OC)nc12`, which growth is on record?
Answer: 106%

Question: How did the growth turn out when `CCCCCCCCCCCCCCCC[N+]1(C)CCCC1c1cccnc1` (stereo not given) was run?
Answer: 1.61% (active)

Question: For `CCN1CCN(CC(=O)Nc2nc3ccc(NCc4ccc(Cl)cc4)cc3s2)CC1`, which growth is on record?
Answer: 29%
